Assay results from PubChem BioAssay AID1159580 (chemical genetic matrix, 2015).
Hit rate of the full screen: of about 5,500 compounds, about 2,000 (36%) were called active. About 18% were inconclusive and are not listed. No stated cut-off is given here; in the data, active means normalized growth mostly below about 0.91 (no sharp cut-off); inconclusive means no clear call, values can overlap the other calls; inactive means mostly above about 0.92. The list shows a part of the results.

Experiment: chemical genetic growth profiling, strain panel (AID 1159580);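 further: tested at 20 µM; growth read once vehicle control cultures reached saturation at 30 °C; 1 = growth at the plate median or of vehicle wells; lower values mean less growth of the strain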
Conditions: growth OD

Measured: normalized growth

CNC(=O)Oc1cccc2c1OC(C)(C)C2
inactive: S. cerevisiae deletion strains, locus YAL013W, strain DEP1, active compounds read low 1.01 | S. cerevisiae deletion strains, locus YBR021W, strain FUR4, active compounds read low 0.994 | S. cerevisiae deletion strains, locus YBR229C, strain ROT2, active compounds read low 1 | S. cerevisiae deletion strains, locus YCL029C, strain bik1, active compounds read low 1 | S. cerevisiae deletion strains, locus YDL035C, strain GPR1, active compounds read low 1.01 | S. cerevisiae deletion strains, locus YDL074C, strain BRE1, active compounds read low 1.03 | S. cerevisiae deletion strains, locus YDL101C, strain DUN1, active compounds read low 1.02 | S. cerevisiae deletion strains, locus YDL134C, strain PPH21, active compounds read low 0.997 | S. cerevisiae deletion strains, locus YDL185W, strain tfp1, active compounds read low 0.978 | S. cerevisiae deletion strains, locus YDL192W, strain arf1, active compounds read low 1 | S. cerevisiae deletion strains, locus YDR101C, strain arx1, active compounds read low 0.992 | S. cerevisiae deletion strains, locus YDR150W, strain NUM1, active compounds read low 1.01 | S. cerevisiae deletion strains, locus YDR162C, strain NBP2, active compounds read low 1.01 | S. cerevisiae deletion strains, locus YDR318W, strain mcm21, active compounds read low 0.995 | S. cerevisiae deletion strains, locus YDR388W, active compounds read low 0.996 | S. cerevisiae deletion strains, locus YDR502C, strain sam2, active compounds read low 1 | S. cerevisiae deletion strains, locus YEL061C, strain CIN8, active compounds read low 1 | S. cerevisiae deletion strains, locus YER110C, active compounds read low 0.993 | S. cerevisiae deletion strains, locus YER155C, strain BEM2, active compounds read low 1.02 | S. cerevisiae deletion strains, locus YER167W, strain BCK2, active compounds read low 1.02 | S. cerevisiae deletion strains, locus YGL078C, strain dbp3, active compounds read low 0.979 | S. cerevisiae deletion strains, locus YGL086W, strain mad1, active compounds read low 0.995 | S. cerevisiae deletion strains, locus YGL248W, strain PDE1, active compounds read low 1.01 | S. cerevisiae deletion strains, locus YGR078C, strain PAC10, active compounds read low 1.01 | S. cerevisiae deletion strains, locus YGR135W, strain pre9, active compounds read low 1 | S. cerevisiae deletion strains, locus YGR229C, strain SMI1, active compounds read low 1.02 | S. cerevisiae deletion strains, locus YGR252W, strain gcn5, active compounds read low 0.99 | S. cerevisiae deletion strains, locus YHR030C, strain SLT2, active compounds read low 1.01 | S. cerevisiae deletion strains, locus YHR079C, strain IRE1 (second series), active compounds read low 0.996 | S. cerevisiae deletion strains, locus YHR094C, strain hxt1, active compounds read low 0.994 | S. cerevisiae deletion strains, locus YHR129C, strain ARP1, active compounds read low 1.01 | S. cerevisiae deletion strains, locus YHR200W, strain rpn10, active compounds read low 1 | S. cerevisiae deletion strains, locus YIL066C, strain RNR3, active compounds read low 1.01 | S. cerevisiae deletion strains, locus YIL073C, strain SPO22, active compounds read low 1.04 | S. cerevisiae deletion strains, locus YIL125W, strain kgd1, active compounds read low 0.987 | S. cerevisiae deletion strains, locus YIR030C, strain dcg1, active compounds read low 0.996 | S. cerevisiae deletion strains, locus YJL095W, strain BCK1, active compounds read low 1 | S. cerevisiae deletion strains, locus YJL134W, strain LCB3, active compounds read low 1 | S. cerevisiae deletion strains, locus YJL168C, strain set2, active compounds read low 0.997 | S. cerevisiae deletion strains, locus YJL187C, strain SWE1 (second series), active compounds read low 1.01 | S. cerevisiae deletion strains, locus YJR043C, strain POL32, active compounds read low 1.01 | S. cerevisiae deletion strains, locus YJR075W, strain HOC1, active compounds read low 1.01 | S. cerevisiae deletion strains, locus YKL009W, strain mrt4, active compounds read low 1.01 | S. cerevisiae deletion strains, locus YKL068W, active compounds read low 0.987 | S. cerevisiae deletion strains, locus YKL085W, strain MDH1 (second series), active compounds read low 0.978 | S. cerevisiae deletion strains, locus YKL085W, strain MDH1, active compounds read low 0.978 | S. cerevisiae deletion strains, locus YKL190W, strain CNB1, active compounds read low 1.02 | S. cerevisiae deletion strains, locus YKR001C, strain vps1, active compounds read low 0.999 | S. cerevisiae deletion strains, locus YLR039C, strain RIC1, active compounds read low 1.04 | S. cerevisiae deletion strains, locus YLR058C, strain SHM2, active compounds read low 1.01 | S. cerevisiae deletion strains, locus YLR102C, strain apc9, active compounds read low 1 | S. cerevisiae deletion strains, locus YLR262C, strain YPT6, active compounds read low 1.06 | S. cerevisiae deletion strains, locus YLR268W, strain sec22, active compounds read low 1.01 | S. cerevisiae deletion strains, locus YLR330W, strain CHS5, active compounds read low 1 | S. cerevisiae deletion strains, locus YLR342W, strain FKS1 (second series), active compounds read low 1.02 | S. cerevisiae deletion strains, locus YLR371W, strain rom2, active compounds read low 0.993 | S. cerevisiae deletion strains, locus YLR418C, strain cdc73, active compounds read low 0.973 | S. cerevisiae deletion strains, locus YML016C, strain PPZ1, active compounds read low 1 | S. cerevisiae deletion strains, locus YML032C, strain rad52, active compounds read low 1 | S. cerevisiae deletion strains, locus YML124C, strain tub3, active compounds read low 0.999 | S. cerevisiae deletion strains, locus YMR078C, strain ctf18, active compounds read low 0.988 | S. cerevisiae deletion strains, locus YMR223W, strain ubp8, active compounds read low 0.992 | S. cerevisiae deletion strains, locus YMR263W, strain SAP30, active compounds read low 0.992 | S. cerevisiae deletion strains, locus YMR307W, strain GAS1, active compounds read low 1.02 | S. cerevisiae deletion strains, locus YNL067W, strain RPL9B, active compounds read low 1.02 | S. cerevisiae deletion strains, locus YNL128W, strain TEP1, active compounds read low 1.02 | S. cerevisiae deletion strains, locus YNL153C, strain GIM3, active compounds read low 1.01 | S. cerevisiae deletion strains, locus YNL233W, strain BNI4, active compounds read low 1.02 | S. cerevisiae deletion strains, locus YNL250W, strain rad50, active compounds read low 0.967 | S. cerevisiae deletion strains, locus YNL271C, strain bni1, active compounds read low 0.977 | S. cerevisiae deletion strains, locus YNL298W, strain CLA4, active compounds read low 0.986 | S. cerevisiae deletion strains, locus YNL307C, strain MCK1, active compounds read low 0.995 | S. cerevisiae deletion strains, locus YNL322C, strain KRE1, active compounds read low 1.01 | S. cerevisiae deletion strains, locus YNR052C, strain pop2, active compounds read low 1 | S. cerevisiae deletion strains, locus YOL006C, strain TOP1, active compounds read low 1.01 | S. cerevisiae deletion strains, locus YOL012C, strain htz1 0.992 | S. cerevisiae deletion strains, locus YOL147C, strain pex11, active compounds read low 0.996 | S. cerevisiae deletion strains, locus YOR061W, strain CKA2, active compounds read low 1 | S. cerevisiae deletion strains, locus YOR069W, strain VPS5, active compounds read low 1.01 | S. cerevisiae deletion strains, locus YOR136W, strain idh2, active compounds read low 0.993 | S. cerevisiae deletion strains, locus YOR144C, strain elg1, active compounds read low 1 | S. cerevisiae deletion strains, locus YOR184W, strain ser1, active compounds read low 1.01 | S. cerevisiae deletion strains, locus YOR316C, strain cot1, active compounds read low 0.996 | S. cerevisiae deletion strains, locus YPL055C, strain LGE1, active compounds read low 1.03 | S. cerevisiae deletion strains, locus YPL241C, strain CIN2, active compounds read low 1 | S. cerevisiae deletion strains, locus YPR119W, strain clb2, active compounds read low 0.993 | S. cerevisiae deletion strains, locus YPR141C, strain kar3, active compounds read low 0.973 | S. cerevisiae deletion strains, locus YPR163C, strain tif3, active compounds read low 0.987 | S. cerevisiae deletion strains, locus YPR167C, strain met16, active compounds read low 0.999 | S. cerevisiae deletion strains, strain wtn01, active compounds read low 0.994 | S. cerevisiae strains, strain wild type, active compounds read low 1.01
